An excerpt weighted towards active compounds, which were near 7.3% of everything screened.
NPC1 promoter act = NPC1 promoter activation; Potency, µM (top dose mostly 9.22 µM), for the others: at the highest dose activation, usual class: activators; AID 485313; Huh7 NPC1 promoter luciferase reporter, 24 h; actives 2.4% (n = 320,000); note: % of control where 0% means no effect; nearly all actives have a fitted effect of over 60% in size
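Huh7 reporter cells (NPC1 promoter driving luciferase) are dosed with compound for 24 h at 37 °C, 5% CO2; luciferase detection reagent is then added and luminescence measured after 10 min at ambient temperature.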
SMN2 splice up = enhancers of SMN2 splice variant expression. HEK293 SMN2-luciferase splicing reporter, luminescence, 30-36 h. Potency, µM (highest dose often 46.1 µM), for the others: top-dose activity change, positive = activation, hits mostly activators. actives 2.8% (n = 210,000). AID 1458; note: % of control where 0% means no effect; nearly all actives have a fitted effect of over 55% in size
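HEK293 cells carry an SMN2 […]–luciferase reporter in which exon 7 inclusion puts luciferase in frame. Cells were plated 10-12 h before compound addition, then incubated 30-36 h at 37C. ONE-Glo luminescence was read; sodium butyrate at 4.5 mM final served as control.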
Rab9 promoter act = activators of Rab9 promoter. Huh7 Rab9 promoter-luciferase reporter, luminescence, 24 h. Potency, µM (titrated, usually from 9.22 µM), for inactives: at the highest dose activation, negative = inhibition, actives largely listed as activators. actives 2.8% (n = 320,000); note: % of control where 0% means no effect; nearly all actives have a fitted effect of over 60% in size
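Cell-based reporter: Huh7 stable for Rab9 promoter-driven luciferase, plated in reduced-serum medium with 10% FBS at 1500 cells/well, compound-treated 24 h at 37 °C, luminescence read after 10 min reagent.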
KinaseGlo FLuc = counter-screen: inhibitors of Kinase-Glo firefly luciferase. actives 0.28% (n = 200,000). Kinase-Glo luciferase, ATP luminescence, 8 min. Q27757. Potency, µM (series often up to 38.3 µM), for the others: at the highest dose activity change, negative = inhibition, most hits filed as inhibitors; note: % is set by controls: 0 for no effect and ±100 for the full control effect; nearly all actives have a fitted effect of over 60% in size
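Substrate mix (final 50 mM imidazole pH 7.2, 50 mM KCl, 7 mM MgCl2, 10 uM ATP, 0.01% Tween 20, 0.05% BSA) plus pin-tool compound, then Kinase-Glo detection mix; 8 min ambient, luminescence read.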
ELG1 genotoxic = inducers of genotoxicity in HEK293T ELG1-luciferase cells. actives 1.3% (n = 330,000). Potency, µM (titrated, usually from 46 µM), for the others: at the highest dose activity change, positive = activation, actives largely listed as activators. HEK293T ELG1-luciferase reporter, luminescence, 16 h; note: % of control where 0% means no effect; nearly all actives have a fitted effect of over 60% in size
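After overnight (16 hr) compound treatment at 37 °C, ELG1-luciferase HEK293T cells were lysed with ONE-Glo; luminescence quantified 30 min later at room temperature.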
FLuc modulator = inhibits or activates purified firefly luciferase, miR-21 counter-screen; P08659; actives 6.9% (n = 360,000); purified FLuc, Km substrates, luminescence inhibition; Potency, µM (highest dose often 57.5 µM), inactives show at the highest dose activity change, negative = inhibition, usual class: inhibitors;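 note: plate controls were vehicle for no effect and reference inhibitor for full effect; nearly all actives have a fitted effect of over 55% in size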
Target sequence (P08659 whole entry, looked up): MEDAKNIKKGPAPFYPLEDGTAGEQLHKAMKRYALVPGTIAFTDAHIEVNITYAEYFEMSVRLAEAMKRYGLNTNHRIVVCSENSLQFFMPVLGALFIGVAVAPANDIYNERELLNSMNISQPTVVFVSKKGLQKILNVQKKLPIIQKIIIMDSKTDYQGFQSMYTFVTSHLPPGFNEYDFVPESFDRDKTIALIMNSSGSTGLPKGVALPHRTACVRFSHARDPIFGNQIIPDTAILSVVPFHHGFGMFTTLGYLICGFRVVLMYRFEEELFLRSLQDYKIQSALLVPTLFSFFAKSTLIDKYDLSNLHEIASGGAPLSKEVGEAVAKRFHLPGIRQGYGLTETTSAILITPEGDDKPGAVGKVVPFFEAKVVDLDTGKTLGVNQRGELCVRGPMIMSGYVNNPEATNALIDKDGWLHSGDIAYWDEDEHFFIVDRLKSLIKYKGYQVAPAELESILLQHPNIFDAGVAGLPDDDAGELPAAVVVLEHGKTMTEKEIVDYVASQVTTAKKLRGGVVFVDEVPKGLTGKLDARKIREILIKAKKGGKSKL
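Purified P. pyralis luciferase (10nM final) with 10uM D-luciferin and 10uM ATP (Km levels) in 50mM Tris acetate pH 7.5, 10mM Mg acetate, 0.01% Tween-20, 0.05% BSA; qHTS 6-point titration, ~60 µM downward; luminescence read.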
* hit, by the source's call; ? = inconclusive; / = not tested or not shown; [ ] = another dose, or the depositor's remark. Calls come from the whole dose curve; as a rule, active = well fitted curve in the direction sought with a large enough effect; inconclusive = small, poorly fitted or top-dose-only effect, or another doubt; inactive = no such curve, though single readings can be large; an effect the other way counts as inactive or inconclusive. Potency is the fitted concentration of half-maximal effect.

SMILES	NPC1 promoter act	SMN2 splice up	Rab9 promoter act	KinaseGlo FLuc	ELG1 genotoxic	FLuc modulator
C[C@@H](CN1C(=O)C(=O)NC[C@@H]1C)NC(=O)CC12CC3CC(CC(C3)C1)C2	-3%	/	0%	/	1%	0%
CCSc1nncn1/N=C/c1ccc(OC)c(OC)c1	8%	?	23%	2%	?	?
CCCOC(=O)CSc1nnc(-c2ccc(Cl)cc2Cl)o1	2%	-4%	-1%	-3%	1%	15µM*
CCc1ccc(N2C(=O)c3sc4nnc(-c5ccccc5)c(=O)n4c3C2=O)cc1	-3%	8%	-13%	-3%	8%	19µM*
Cc1ccc(OCC(=O)N/N=C\c2cccs2)c([N+](=O)[O-])c1	14%	2%	19%	4%	9%	12µM*
Cn1c(-c2cccs2)nc2ccccc21	4µM*	13µM*	2.5µM*	-16%	8%	?
COc1cccc(/C=N/NC(=O)C(=O)NCc2cccnc2)c1OC	0%	/	1%	2%	5%	-3%
Cc1cccc(NC(=O)Nc2cccs2)c1C	/	5%	/	/	/	?
COc1ccc(-c2cc(C(=O)N3CC(C)CC(C)C3)c3ccccc3n2)cc1 (stereo unspecified)	2%	/	-5%	/	-1%	?
c1ccc(Nc2nc3ccccc3o2)cc1	2µM*	?	2.5µM*	13µM*	1.8µM*	3µM*
COc1cccc(-n2c(-c3ccccc3)c[nH]c2=S)c1	-2%	/	-4%	/	-6%	-1%
CCCc1cc(C(=O)Nc2cccc(Cl)c2C)no1	?	/	?	/	18µM*	24µM*
Clc1ccc(Nc2nc(-c3cccnc3)cs2)cc1	-1%	22%	6%	-1%	?	11µM*
COC(=O)C(NC(=O)CCC(=O)NC(C(=O)OC)c1ccccc1)c1ccccc1 (stereo unspecified)	-3%	/	-1%	/	2%	0%
CCOc1ccc2nc(NC(=O)c3c([N+](=O)[O-])cnn3CC)sc2c1	-2%	5%	1%	-8%	-3%	?
CC(C)(C)NC(=O)CN(Cc1ccc2c(c1)OCO2)C(=O)CCC(=O)Nc1nccs1	1%	/	2%	-4%	9%	-24%
O=C(Nc1ccc(-c2noc(-c3cccs3)n2)cc1)c1cccnc1	1µM*	1.3µM*	0.45µM*	-1%	?	4.8µM*
Cc1ccc(NC2CCCN(C(=O)CCN3CCCCO3)C2)cc1C (stereo unspecified)	-2%	/	7%	/	2%	-3%
Cc1nc([N+](=O)[O-])c(C(=O)OCc2ccccc2F)n1C	-3%	-6%	8%	0%	3%	-7%
CCc1ccc(C(=O)NNc2cc(Cl)cc(Cl)c2)cc1	0%	/	1%	/	0%	-1%
c1ccc(-c2onc3cc4c(cc23)OCCO4)cc1	?	35µM*	3.2µM*	-10%	?	-10%[2.3 µM]
O=C(CCSCc1ccccc1F)N1CCN(c2ccccn2)CC1	24%	?	?	0%	18µM*	19µM*
COc1ccccc1-c1noc(-c2ccco2)n1	3.5µM*	13µM*	3.2µM*	-18%	6.5µM*	11µM*
Nc1ccccc1N=Nc1ccccc1N	1.6µM*	/	1.6µM*	/	?	5.4µM*
CCC(NC(=O)Nc1ccc(OC)c(OC)c1)c1c(-n2cccc2)sc2c1CCN(C)C2 (stereo unspecified)	/	/	/	/	/	-1%
SMILES	NPC1 promoter act	SMN2 splice up	Rab9 promoter act	KinaseGlo FLuc	ELG1 genotoxic	FLuc modulator
N#C/C(=N/Nc1ccc(OC(F)(F)F)cc1)C(N)=S	-25%	/	-36%	/	-3%	11µM*
COC(=O)c1ccc(CSC(=N)N)o1	-1%	/	11%	-4%	3%	-1%
CCSc1nc2sc3c(c2c(=O)n1-c1ccc(C)cc1)CCCC3	/	-5%	/	/	/	-12%
COC(=O)Cc1ccc(OCc2ccc(Cl)nc2)cc1	2.5µM*	/	?	/	?	15µM*
CC(C)c1onc(C(=O)N2CCOCC2)c1[N+](=O)[O-]	-2%	/	-3%	/	5%	-1%
CCCOC(=O)Nc1nc2ccccc2o1	2.2µM*	?	2.5µM*	-10%	?	13µM*
CCOC(=O)CSc1nnc(-c2ccc(Cl)cc2Cl)o1	1%	-1%	-2%	-11%	9%	8.5µM*
O=S(=O)(Nc1nc2ccccc2nc1N1CCc2ccccc2C1)c1ccc(Cl)cc1	-1%	-44%	-7%	-1%	-12%	-15%
Cc1csc2nc(CSc3ccc(Cl)cc3)cn12	2.5µM*	5µM*	2.5µM*	-11%	?	5.4µM*
C/C(=C\c1ccccc1)C(=O)Nc1ccc(Cl)cn1	1.8µM*	/	0.79µM*	/	9.2µM*	?
O=C(NCc1ccncc1)C(=O)Nc1nc2ccccc2s1	-1%	/	22%	0%	16%	15µM*
O=C(O)/C=C/c1ccc(/C=C/C(=O)O)cc1	/	8%	/	/	/	/
O=C(N1CCN(c2ccccn2)CC1)C(Cl)(Cl)Cl	6%	4µM*	14%	-6%	1%	-14%
O=C(CSc1ncnc2scc(-c3ccccc3)c12)Nc1ccc(C(=O)O)cc1	-40%	/	9%	/	5%	21µM*
CCc1nnc(NC(=O)CSc2nccn2-c2ccccc2)s1	0%	-19%	-2%	-13%	-3%	-1%
O=C(N/N=C\c1ccccc1OCc1ccccc1)c1ccco1	-1%	9%	0%	-3%	-1%	21µM*
COc1ccc(-n2nc(C(=O)NCC(=O)N3CCCC(C)C3)c3ccccc3c2=O)cc1 (stereo unspecified)	-24%	/	17%	/	-6%	5.4µM*
C=CCn1c(SCC(=O)Nc2ccc(F)cc2)nc2cc(C(=O)O)ccc2c1=O	-1%	0%	-3%	-1%	-1%	-17%
CCOC(=O)C1CCCN(C(=O)c2cccc(NC(=O)c3nsc4ccccc34)c2)C1 (stereo unspecified)	/	/	/	/	/	9.5µM*
COc1ccc(-c2cc3c(=O)n(CC(=O)NCCCN4CCC(Cc5ccccc5)CC4)ncn3n2)cc1	?	/	?	/	?	4.8µM*
CC(C)c1ccc(NC(=O)CSc2ncccc2C(=O)Oc2cccc([N+](=O)[O-])c2)cc1	4µM*	10µM*	4.5µM*	-2%	16µM*	?
Cc1cc(Nc2ccccc2)n(C(=O)c2ccc(Cl)cc2)n1	17%	20%	8%	1%	11%	11µM*
